Molecules are shown by their SMILES. “And” between values parts separate entries of the source, which are not always exact repeats. Equal values may be shown once. Results filed as inconclusive are left out. A call without a number means that no potency is given here. The source made the active and inactive calls. Calls follow the shape of the dose curve; as a rule, active = well fitted cell-killing curve with a large enough effect in the repeat runs; inconclusive = weak or mixed curves; inactive = no such curve, though single readings can be large or run the other way.
Potency is read from the fitted curve at half-maximal effect.

The assay is described as follows: qHTS assay for identifying genotoxic compounds that show differential cytotoxicity against isogenic chicken DT40 cell lines with known DNA damage response pathways - Rad54/Ku70 mutant cell line (AID 743015). Also: nearly all actives have a fitted effect of over 60% in size. To be noted: DT40 Rad54/Ku70 mutant viability, CellTiter-Glo, 40 h; series mostly up to 66.8 µM. (In qHTS, concentration-response curves come from the screen itself.)
`CCOP(=O)(OCC)Oc1cc(C)nc(C(C)C)n1`: the Potency entry is “inactive”. In the case of `CCOP(=O)(Sc1ccccc1)Sc1ccccc1`, the Potency entry was “inactive”. Regarding `Clc1ccc(C(Cl)(Cl)Cl)cc1Cl`, the Potency entry is “inactive”. The entry for `Nc1nc(N)nc(Cl)n1` is “inactive”; for `ClCBr` it is “inactive”; for `CC(Cc1ccc2c(c1)OCO2)NO` (configuration not stated) it is “inactive”. As to `CCOP(=O)(OCC)Oc1nc(Cl)c(Cl)cc1Cl`, the Potency was 60.8 µM (active). As for `C[N+]1(C)[C@@H]2CC[C@H]1CC(OC(=O)C(CO)c1ccccc1)C2` (some centres not stated), the Potency result is “inactive”. With `O=C(O)CCCCCCNC1c2ccccc2CCc2ccccc21`, the Potency entry was “inactive”.

On to `Cc1cnc2c(C(=O)O)c(Cl)ccc2c1`, for which the Potency result is “inactive”. The entry for `C#CCO` is “inactive”; for `CCCCCCCc1ccc(O)cc1` it is 19.3 µM (active); for `S=C=NCCc1ccccc1` it is “inactive”. On to `CC1=C2C[C@H]3[C@@H](CC=C4C[C@@H](O)CC[C@@]43C)[C@@H]2CC[C@]12O[C@@H]1C[C@H](C)CN[C@H]1[C@H]2C`, for which the Potency is 29.8 µM (active).

As for `FC(F)C(F)(F)OCC(Cn1cncn1)c1ccc(Cl)cc1Cl` (configuration not stated), the Potency was 7.65 µM (active).

For `CCCCN(CCCC)C(=S)[S-].CCCCN(CCCC)C(=S)[S-].[Ni+2]`, the Potency result is “inactive”. Regarding `COC(=O)/C=C(\C)OP(=O)(OC)OC`, the Potency result is “inactive”.

For `Nc1ccc(N=Nc2ccccc2)cc1`, the Potency was 56.1 µM (active).

With `Clc1ccc(C(c2ccc(Cl)cc2)C(Cl)Cl)cc1`, the Potency is 27.8 µM (active) and 10.9 µM (active). Consider `CCCCC(CC)COC(=O)c1ccccc1C(=O)OCC(CC)CCCC` (configuration not stated), for which the Potency entry is “inactive”.

In the case of `CCN(CC)CCc1c[nH]c2ccccc12`, the Potency result was “inactive”. `c1ccc(Nc2ccc(Nc3ccccc3)cc2)cc1`: the Potency was 24.2 µM (active).

The record behind these values is PubChem BioAssay (Tox21).
